Consider 40 molecules from PubChem BioAssay (NCI).

Where “and” joins values, the source holds several entries; their conditions need not be identical. Equal values may be shown once. Compounds without any hit were thinned out: in the full panel of roughly 83,000, 20% have a hit.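 Testing used 96-well plates and a 48-hour single-concentration exposure. Example: -40 means 40% of the starting cells died.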 A number with no mark means an inactive call. Calls of active or inactive are those of the source. Rule for the calls: active = growth percent below 10; inactive = the rest.

The assay deals with MDA-MB-468 breast. The experiment in a line: NCI-60 one-dose screen, 48 h (100 = growth as untreated, 0 = no growth, -100 = all killed). The settings on record: 10 µM unless noted.
`CCOC(=O)C(O)C(O)C(=O)OCC` (stereo not given): the growth is 102%.

For `COc1ccc(/C=N\NC(=O)CN2CCN(c3cc4c(cc3F)c(=O)c(C(=O)N/N=C/c3ccc(OC)c(OC)c3)cn4C3CC3)CC2)cc1OC`, the growth was -27.6% (active).

On to `O=C(O)c1cn(C2CC2)c2cc(N3CCN(C(=O)C[n+]4ccccc4)CC3)c(F)cc2c1=O`, for which the growth was 107%.

Turning to `CN(C)c1ccc(CNCCO)cc1`, the growth is 105%.

As to `CC(C)(C)OC(=O)N1CCC(O)[C@@H](O[Si](c2ccccc2)(c2ccccc2)C(C)(C)C)[C@H]1/C=C/c1ccccc1` (stereo not given in full), the growth was 15.2%.

With `O=C1/C(=C/c2ccccc2)SC(=Nc2ccccc2)N1Nc1ccccc1`, the growth is 1.39% (active).

On to `CCN1C(=O)C(C)C=C(C)C=C1C` (stereo not given), for which the growth is 110%.

Take `Cc1occc1-c1nc2s/c(=C\c3cn(-c4ccccc4)nc3-c3ccccc3)c(=O)n2n1`: the growth is 89.8%.

In the case of `CCOC(=O)c1c(-c2cc(OC)c(OC)c(OC)c2)csc1N`, the growth was 50%.

For `CC(C)C1=C[C@@]23CC[C@H]4[C@](C)(COCCC#N)CCC[C@]4(C)[C@H]2C[C@@H]1[C@@H]1[C@H]3[C@@H](OCCC#N)CC[C@@H]1OCCC#N`, the growth was -4.51% (active).

On to `Cc1ccccc1CCO`, for which the growth was 97.5%.

As to `COc1ccc(C2C(C#N)=C(N)Oc3c2sc2c(F)cccc32)cc1` (stereo not given), the growth was 40.6%.

Turning to `O=S(=O)(NCCCNc1nccc(-n2ccc3cccnc32)n1)c1ccc(Br)cc1`, the growth is 90.3%.

As to `COc1ccc(-c2cc(-c3cccc4ccccc34)n3c(n2)nc2ccccc23)cc1`, the growth was 52.4%.

In the case of `CO/N=C(/C)c1ccc(NC(=O)CSc2nnc(-c3ccncc3)n2-c2ccccc2)cc1`, the growth is 50.8%.

With `CC(C)(C)NC(=O)C(OC(=O)C1CCc2cc(F)ccc2O1)c1ccccc1Cl` (stereo not given), the growth was 105%.

As for `CCCCc1ccc(C(O)(CCN2CC3CCC(CC3)C2)c2ccccc2)cc1` (stereo not given), the growth is 97.4%.

As for `CC(=O)Nc1ccc2c(c1)Cc1c(F)c(F)c(F)c(F)c1-2`, the growth is 82.5%.

In the case of `CN(C)CCCn1c2c(c3ncccc3c1=O)C(=O)c1ccccc1-2`, the growth was 31.7%.

Take `Cc1ccc(S(=O)(=O)OC2COCOC2C(OS(=O)(=O)c2ccc(C)cc2)C2OCOCC2OS(=O)(=O)c2ccc(C)cc2)cc1` (stereo not given): the growth is 108%.

For the molecule `Cc1ccccc1NC(=O)c1sc2nc(C)c(C(C)O)cc2c1N` (stereo not given), the growth is 39.5%.

Consider `O=C(O)[C@@H](Cc1ccc2ccccc2c1)NC(=O)n1c2ccccc2c2ccccc21`, for which the growth was 11.9%.

On to `CN1CCN(Cc2ccc(NC(=O)c3ccc(C#N)c(C#Cc4cnc(N)c5ncccc45)c3)cc2C(F)(F)F)CC1`, for which the growth is 98%.

Consider `COc1ccc(Nc2[nH]n3c(=O)cc(-c4ccccc4)nc3c2C(=O)Nc2ccc(C)cc2)c(OC)c1`, for which the growth was 58.6%.

Take `COc1ccc2occ(C3=C(c4c[nH]c5ccccc45)C(=O)N(O)C3=O)c2c1`: the growth was 95.1%.

Consider `COc1cc(/C=C/C(=O)c2ccc(Cl)cc2)ccc1OS(=O)(=O)c1ccc(C)cc1`, for which the growth is 99.7%.

For `COc1ccc(C(=O)N2c3ccccc3Sc3ccccc32)c(C(F)(F)F)c1`, the growth is 29.7%.

For the molecule `CCSc1nc(-c2ccc(F)cc2)c(C#N)c(=O)[nH]1`, the growth was 91.4%.

Consider `CCCCCCCCCCCCCCCCCC(=O)[O][Sn]([CH2]CCC)([CH2]CCC)[CH2]CCC`, for which the growth was -96.2% (active).

As for `CN(CC(=O)N(Cc1ccc(C2CCCCC2)cc1)c1ccc(C(=O)NO)cc1)S(=O)(=O)c1c(F)c(F)c(F)c(F)c1F`, the growth is -36.3% (active).

With `CCC[S@@](=O)c1ccc2nc(NC(=O)OC)[nH]c2c1`, the growth is 68.5%.

Take `O=C1Nc2cc(Cl)ccc2/C1=C\c1ccc(OCc2ccc([N+](=O)[O-])cc2)cc1`: the growth is 52%.

For the molecule `OC(c1ccccc1)(c1ccccc1)C(F)(F)F`, the growth was 113%.

Take `O=S1(=O)CC(Br)C(Br)C1` (stereo not given): the growth was 37% and 75.6%.

For `COc1cc(-c2nc3ccc(-c4nnc(SCC(=O)Nc5ccc(C(C)=O)cc5)o4)cc3[nH]2)cc(OC)c1OC`, the growth was 101%.

Turning to `Cc1ccccc1NC(=O)Nc1nc2ccc([N+](=O)[O-])cc2s1`, the growth is -3.68% (active).

Take `COc1ccc(Oc2nc(Nc3ccc(N4CCCCC4)nc3)ncc2NC(=O)c2cc(OC)cc(OC)c2)cc1`: the growth is 23.4%.

For `C=C1C(=O)O[C@H]2[C@H]1CC/C(COC(=O)NCc1cccc(OC)c1)=C\CC[C@@]1(C)O[C@@H]21`, the growth is -13.2% (active).

As for `Cc1ccc(-c2nc(N3CCCNCC3)c3oc(-c4ccc(C)cc4)nc3n2)cc1`, the growth was 5.4% (active).

With `Cc1[nH]c2ccccc2c1C1=CC(=O)C=CC1=O`, the growth was 72%.
